Hits are enriched below; roughly 7.6% of the tested compounds scored in any of these assays.
KB-3-1 tox: KB-3-1 parental cell cytotoxicity. 1.4% of 400,000 active. KB-3-1 viability, CellTiter-Glo ATP luminescence, 72 h. Potency, µM (highest dose often 46.1 µM), hits mostly cytotoxic; also: nearly all actives have a fitted effect of over 60% in size
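Luminescent ATP read-out (CellTiter-Glo) measures survival of drug-naive KB-3-1 cells after 72 h compound exposure at 37 °C. Titration series was screened from lowest to highest concentration, with DMSO vehicle plates as background controls.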
SW480 rerep: induces DNA re-replication in SW480 colon adenocarcinoma cells | SW480 DNA re-replication, Hoechst DNA content imaging, 48 h | Potency, µM (top dose mostly 46.1 µM), usual class: activators | 1.8% of 340,000 active; also: nearly all actives have a fitted effect of over 55% in size
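Quantitative HTS format with DMSO vehicle controls; 48 hr drug incubation at 37 C, then 40 min Hoechst staining and scanning imager measurement at 405 nm excitation.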
KCNH2 3.1 block: KCNH2 3.1 (human) potassium channel inhibition. U2OS KCNH2 3.1, thallium flux FluxOr; active compounds read low. activity change, % (tested at about 1.8 µM). 0.95% of 340,000 active;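 active = maximum activity change below -70%; inconclusive = maximum activity change from -70% to -50%; inactive = maximum activity change above -50%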;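 also: thallium influx rate constant from kinetic fluorescence after stimulation buffer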
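Kinetic fluorescence (2 min after stimulation buffer) measures Tl+ influx through KCNH2 3.1 expressed by viral transduction in U2OS cells; the rate constant is normalized against DMSO controls serving as positive and negative references.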
KB-V1 cytotox: kills drug-selected multidrug resistant KB-V1 cells; Potency, µM (top dose mostly 46.1 µM), hits mostly cytotoxic; 3.4% of 400,000 active; KB-V1 MDR cells viability, CellTiter-Glo, 72 h; also: nearly all actives have a fitted effect of over 60% in size
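Cells of the MDR subline KB-V1 are plated, dosed with compound at multiple concentrations, and incubated 72 h at 37 degrees C; CellTiter-Glo is then added and luminescence read after 10 min.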
hERG WT inh: KCNH2 (human, wildtype) channel inhibition. 0.37% of 340,000 active. U2OS, BacMam KCNH2, thallium flux FluxOr; active compounds read low. Q12809. activity change, % at 1.84 µM;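 active = maximum activity change below -70%; inconclusive = maximum activity change between -70% and -50%; inactive = maximum activity change above -50%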
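U2OS cells were transduced with wild-type KCNH2 virus (2.03 x 10^8 / mL) for 4 h at room temperature, then cultured overnight at 37 C. Thallium flux was read with FluxOr dye. Rate constants were normalized to DMSO controls.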
MCF10A rerep: DNA re-replication induction in MCF 10a cells; 2.9% of 350,000 active; MCF 10A DNA re-replication, Hoechst nuclear intensity, 48 h; AID 624296; Potency, µM (titrated, usually from 46.1 µM), usual class: activators; also: nearly all actives have a fitted effect of over 50% in size
Large screens that a line does not name were inactive. Unless noted, calls follow the shape of the dose curve; as a rule, active = well fitted curve in the direction sought with a large enough effect; inconclusive = small, poorly fitted or top-dose-only effect, or another doubt; inactive = no such curve, though single readings can be large; an effect the other way counts as inactive or inconclusive.

Cc1ccccc1OCC(=O)N(Cc1nc(-c2ccccc2)no1)C(C)C	none
COc1ccc(NC(=O)CSCC(=O)Nc2nnc(CC(C)C)s2)cc1	none
O=C(NCc1cccs1)c1cccc2c(-c3ccc(F)c(F)c3)coc12	none (no result: SW480 rerep, KCNH2 3.1 block, hERG WT inh, MCF10A rerep)
COc1ccc(C(=O)NCCNc2nc3c(C)cccc3cc2C#N)cc1	MCF10A rerep 18µM
CC1CCN(C(=S)Nc2ccc3nc4n(c(=O)c3c2)CCCCC4)CC1	KB-V1 cytotox 6.5µM, MCF10A rerep inconclusive
CC1CCc2c(sc3ncn4c(SCC(=O)NCc5ccco5)nnc4c23)C1 (stereo unspecified)	none
Cc1ccc(NC(=O)Cn2c(-c3ccc(F)cc3)cnc2SCC(=O)Nc2c(C)cccc2C)cc1	SW480 rerep inconclusive, MCF10A rerep 4.6µM
CC(=O)NC1(C(F)(F)F)C(=O)Nc2c1c(=O)[nH]c(=O)n2CC(C)C (stereo unspecified)	KB-V1 cytotox inconclusive
C[n+]1cc(C(=O)N2CCCCC2)ccc1/C=C/c1c[nH]c2ccccc12	none
CCOc1ccc2ncc(S(=O)(=O)c3ccc(C)cc3)c(N3CCC4(CC3)OCCO4)c2c1	KB-3-1 tox inconclusive, SW480 rerep inconclusive, KB-V1 cytotox 4.1µM, MCF10A rerep inconclusive
COc1ccccc1C(CNC(=O)C(C)(C)Oc1ccc(Cl)cc1)N1CCCC1 (stereo unspecified)	none
CC(=O)N1CCN(c2ccc(NS(=O)(=O)c3ccc4c(c3)CC(=O)N4)cc2)CC1	KB-3-1 tox inconclusive (no result: SW480 rerep, KCNH2 3.1 block, hERG WT inh, MCF10A rerep)
O=C(CSc1nnnn1-c1ccc(C(=O)O)cc1)NC1CCCCC1	KB-V1 cytotox inconclusive
Cc1ccc(NC(=O)CCCn2nc(C)c3c(C)n(-c4ccccc4)nc3c2=O)c(Cl)c1	KB-V1 cytotox inconclusive
O=C(O)c1cn(-c2ccccc2)nc1-c1ccc(F)cc1	MCF10A rerep 13µM
CCC(C)(C)NC(=O)CN(C(=O)CCC(=O)Nc1ccccn1)c1ccc2c(c1)OCO2	none
O=C(/C=C/c1ccc(Cl)cc1Cl)N(Cc1ccc(Cl)cc1)C1CCS(=O)(=O)C1 (stereo unspecified)	KB-3-1 tox inconclusive, KB-V1 cytotox 5.8µM, MCF10A rerep inconclusive
Cc1ccc(OCCSc2nnc(C)c(=O)n2N)cc1	SW480 rerep inconclusive
COc1ccc(-c2noc(C(C)NC(=O)c3ccco3)n2)cc1 (stereo unspecified)	none (no result: SW480 rerep, KCNH2 3.1 block, hERG WT inh, MCF10A rerep)
CCn1c(SCC(=O)N2c3ccccc3Sc3ccccc32)nc2c1c(=O)n(C)c(=O)n2C	SW480 rerep inconclusive, KB-V1 cytotox inconclusive, MCF10A rerep inconclusive
COc1ccc(CCNC(=O)C(=O)NCc2ccccc2)cc1OC	KB-3-1 tox 20.6µM, SW480 rerep 18.4µM, KB-V1 cytotox inconclusive, MCF10A rerep inconclusive
COc1ccc(C(CNC(=O)COc2ccccc2C)N2CCOCC2)cc1 (stereo unspecified)	KB-V1 cytotox 18µM
O=C(CCCc1nc(-c2ccc(Cl)cc2)no1)NC1CCCCC1	KB-3-1 tox inconclusive, KB-V1 cytotox 12µM
Cc1ccn(CC(=O)N/N=C/c2cc([N+](=O)[O-])ccc2O)n1	SW480 rerep inconclusive, KB-V1 cytotox inconclusive
Cc1ccc(CC(=O)N(C)CC(=O)Nc2ccc(N3CCOCC3)cc2)cc1C	none
CCOc1cccc(-c2nnc3sc(C4CCCCC4)nn23)c1	KB-V1 cytotox inconclusive
O=C(Nc1nc(-c2ccc(F)c(F)c2)cs1)c1ccc(OCC2CCCO2)cc1 (stereo unspecified)	KB-3-1 tox inconclusive, KB-V1 cytotox inconclusive
Cn1cc(C(=O)N/N=C/c2cccs2)c2ccccc21	none
C[C@]12CC[C@@H]3c4ccc(O)cc4CC[C@H]3[C@@H]1CC[C@@H]2OC(=O)CCC(=O)O	KB-V1 cytotox inconclusive
CN(Cc1ccccc1)C(=O)c1ccccc1NC(=O)c1ccccc1	KB-V1 cytotox 23.1µM
CC1CCCC(C)N1C(=O)CSc1nc2ncnc(N)c2[nH]1 (stereo unspecified)	SW480 rerep 8.2µM, MCF10A rerep 6.5µM
Nc1c(C(=O)NCc2ccccc2)c2nc3ccccc3nc2n1CCCN1CCOCC1	SW480 rerep 18µM, MCF10A rerep 18µM
CC(=O)c1c(C)[nH]c(C(=O)Nc2cccc(C#N)c2)c1C	none
COP(=O)(c1ccc(N(C)C)cc1)C(O)c1ccccc1 (stereo unspecified)	none
Cc1nn(-c2ccccc2)c(C)c1/C=N/NC(=O)c1cc(-c2ccccc2)n[nH]1	KB-3-1 tox 0.411µM, SW480 rerep inconclusive, KB-V1 cytotox inconclusive, MCF10A rerep inconclusive (no result: KCNH2 3.1 block)
COc1ccccc1N1CCc2c(C)nc3c(OC)cccc3c21	KB-3-1 tox inconclusive, KB-V1 cytotox 21µM
CCN(CC)C(=O)c1ccccc1NC(=O)CN1C(=O)c2ccccc2C1=O	none
C/C(=N\N)c1c(-c2ccccc2)c2cc(C)ccc2[nH]c1=O	SW480 rerep inconclusive
O=C(C[n+]1ccn(-c2ccccc2)c1)c1ccc([N+](=O)[O-])cc1	KB-3-1 tox inconclusive, SW480 rerep inconclusive, MCF10A rerep inconclusive
O=C(CNC(=O)c1ccccc1Cl)N/N=C/c1ccc([N+](=O)[O-])s1	KB-3-1 tox 2.6µM, SW480 rerep inconclusive, KB-V1 cytotox inconclusive
Cc1[nH]c2ccccc2c1C(=O)C(C)Sc1nc2ccccc2c(=O)n1Cc1cccnc1 (stereo unspecified)	none (no result: SW480 rerep, KCNH2 3.1 block, hERG WT inh, MCF10A rerep)
FC(F)(F)c1cccc(-c2ccn3ncnc3n2)c1	KB-V1 cytotox 21µM
COCCn1cnnc1SCC(=O)Nc1sc2c(c1C#N)CCC2	none
O=C(N/N=C/c1ccc2c(c1)OCO2)c1ccc(COCC(F)(F)C(F)F)cc1	KB-3-1 tox 8.2µM, SW480 rerep 6.5µM, MCF10A rerep inconclusive
O=C(NC1CCN(C(=O)Nc2cccc(Cl)c2)CC1)C1CCCCC1	KCNH2 3.1 block -72.8
Cc1ccc(C2=NOC(=O)/C2=C\c2ccc(C)o2)cc1	SW480 rerep inconclusive, MCF10A rerep 16µM
CCOC(=O)c1nc(NCCc2ccccc2)sc1C	MCF10A rerep 2.1µM
CCS(=O)(=O)N1Cc2ccccc2CC1C(=O)Nc1nc2ccccc2s1 (stereo unspecified)	KB-V1 cytotox 16µM
CCS(=O)(=O)N1Cc2ccccc2CC1C(=O)Nc1nnc(SCc2ccc(F)cc2)s1 (stereo unspecified)	SW480 rerep inconclusive, KB-V1 cytotox 4.1µM, MCF10A rerep inconclusive
Cc1ccc(C)c(OCC(=O)NCCNC(=O)COc2cc(C)ccc2C)c1	KB-V1 cytotox 18µM
Cc1ccc2nc(SCC(=O)N3CCC(C)CC3)nc(=O)n2c1	KB-V1 cytotox 18µM

High-throughput results from PubChem BioAssay.
